Screens from PubChem BioAssay.
Tb PYK inh: qHTS of Trypanosoma Brucei Inhibitors; AID 624173, 2012; hit rate 0.12% among 410,000; TbPYK enzyme, Kinase-Glo Plus ATP luminescence, 45 min; pyruvate kinase (Trypanosoma brucei), Q57TT1; Potency, µM (top dose mostly 76.8 µM), hits mostly inhibitors; note: nearly all actives have a fitted effect of over 50% in size
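T. brucei PYK with substrate was exposed to pin-transferred compounds across a concentration series, then started with 130 uM ADP (final). After 45 min at room temperature, Kinase-Glo Plus luminescence was read, normalized and curve-fitted.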
Giardia FBPA inh: qHTS Assay for Inhibitors of Fructose-1,6-bisphosphate Aldolase from Giardia Lamblia; Potency, µM (top dose mostly 59.6 µM), hits mostly inhibitors; hit rate 0.71% among 290,000; purified Giardia FBPA; A8B2U2; note: nearly all actives have a fitted effect of over 55% in size
Target sequence (A8B2U2 whole entry, looked up): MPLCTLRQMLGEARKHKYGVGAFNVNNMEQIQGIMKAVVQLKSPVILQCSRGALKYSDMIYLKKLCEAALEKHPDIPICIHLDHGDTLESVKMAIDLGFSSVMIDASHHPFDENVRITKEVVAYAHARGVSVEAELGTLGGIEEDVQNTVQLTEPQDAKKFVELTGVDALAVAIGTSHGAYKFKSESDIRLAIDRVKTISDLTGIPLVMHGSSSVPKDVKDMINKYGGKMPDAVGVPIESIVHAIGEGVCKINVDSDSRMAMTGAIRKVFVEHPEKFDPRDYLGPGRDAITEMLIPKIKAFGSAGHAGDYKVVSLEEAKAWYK
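40 nM FBPA preincubated 10 min at RT with compound (up to 57.5 uM final), then substrate plus GAPDH/TPI/NAD/arsenate coupling and diaphorase/resazurin added. Fluorescence read after 20 min at RT, 525/598 nm.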
Sm TGR inh: qHTS Assay for the Inhibitors of Schistosoma Mansoni Peroxiredoxins. Schistosoma mansoni thioredoxin glutathione reductase (TGR), Q962Y6. purified TGR, DTNB reduction, TNB absorbance 405 nm. Potency, µM (doses to about 114 µM), hits mostly inhibitors. hit rate 3% among 360,000. AID 485364, 2010; note: nearly all actives have a fitted effect of over 60% in size
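Kinetic colorimetric format: TGR-catalysed, NADPH-driven DTNB reduction monitored via TNB absorbance. Enzyme dispensed at 20 nM; compound exposure 15 min at room temperature before reaction start.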
RE007 growth inh: qHTS Assay for Inhibitors of the HIV-1 protein Vpr; S. pombe RE007 Vpr strain, BacTiter-Glo ATP luminescence, 24 h; Potency, µM (doses to about 92.2 µM), usual class: inhibitors; hit rate 0.21% among 360,000; AID 651644, 2012; active = well fitted falling curve with a large enough effect; inconclusive = small, poorly fitted or top-dose-only effect; inactive = no such curve, though single readings can be large or run the other way; note: nearly all actives have a fitted effect of over 50% in size
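Fission yeast RE007 carrying one integrated HIV-1 vpr copy, seeded at OD 0.01 in PMG+AL medium with 23 nL pinned compound. Grown 24 h at 30 degrees; viability read by BacTiter-Glo luminescence after 5 min.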
NS1 inh: qHTS Assay for Inhibitors of Influenza NS1 Protein Function; Potency, µM (top dose mostly 46.1 µM); hit rate 0.4% among 270,000; calls by dose curve; note: actives are rising curves; nearly all actives have a fitted effect of over 50% in size
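OD600 was taken as the measure of yeast growth restored by compound in an NS1-expressing S. cerevisiae strain. Cells had been washed out of glucose medium and diluted 1:100 into galactose -URA medium, pH 6.0.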
LmPK inhibitor: qHTS Assay for Inhibitors of Leishmania Mexicana Pyruvate Kinase (LmPK); purified LmPK, Kinase-Glo ATP luminescence, 1 h; Potency, µM (highest dose often 57.5 µM), hits mostly inhibitors; hit rate 0.37% among 290,000; AID 1721, 2009
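Purified LmPK (0.1 nM) converted ADP (0.1 mM) to ATP with PEP (0.5 mM) in imidazole buffer pH 7.2 with KCl and MgCl2, 1 h at room temperature. ATP was read by Kinase-Glo luminescence; data normalized to uninhibited and no-enzyme controls.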
A number is an active result; n = inactive; u = inconclusive; x = not tested or not shown; [ ] = dose if it differs, or a comment. Only some compounds are listed: those with a hit (about 3.5% of all), similar ones and a draw of the others. Unless noted, calls come from the whole dose curve; as a rule, active = well fitted curve in the direction sought with a large enough effect; inconclusive = small, poorly fitted or top-dose-only effect, or another doubt; inactive = no such curve, though single readings can be large; an effect the other way counts as inactive or inconclusive.

SMILES | Tb PYK inh | Giardia FBPA inh | Sm TGR inh | RE007 growth inh | NS1 inh | LmPK inhibitor
COc1cccc(-c2nc(S(=O)(=O)c3ccc(Cl)cc3)c(NCc3ccccc3)o2)c1 | n | x | n | x | x | x
CC(C)c1ccc(C2CC(=O)N3CN(Cc4ccco4)CSC3=C2C#N)cc1 (stereo not drawn) | u | u | 2.2µM | n | n | n
CC(C)Oc1cccc(C(=O)NC(=S)Nc2ccc(N3CCN(C)CC3)cc2)c1 | n | n | 45µM | n | n | n
Cc1ccc(C(=O)CCNc2ccccc2)o1 | n | n | 25µM | 11µM | n | n
CCOC(=O)c1c(C)c(-c2ccccc2)n(CC(=O)NCCc2ccc(C)cc2)c1C | n | x | n | x | x | x
COC(=O)c1ccsc1NC(=O)CCS(=O)(=O)c1ccc(Cl)cc1 | n | x | u | n | x | x
Cc1csc(NC(=O)c2sccc2C)n1 | n | n | n | n | n | 14µM
CCc1nc(N2CCN(C(=O)c3ccco3)CC2)c(C#N)c2c1COC(C)(C)C2 | n | n | n | n | n | n
O=S(=O)(Nc1cccc(-c2ccc(N3CCCCC3)nn2)c1)c1cccc(F)c1 | n | x | n | x | x | x
c1ccc(N2CCN(c3nc4cc5c(cc4s3)OCO5)CC2)cc1 | n | n | n | n | n | n
CC(=O)NC(CCC(N)=O)C(=O)O (stereo not drawn) | n | x | x | x | x | x
Nc1nc(O)c(N=Nc2ccc(S(N)(=O)=O)cc2)c(=O)[nH]1 | n | n | n | n | n | n
O=C(Nc1nc2ccc(S(=O)(=O)N3CCCC3)cc2s1)c1cccc(F)c1 | n | x | n | x | x | x
Cc1ccc(/C=C/C(=O)Nc2ccc(S(N)(=O)=O)cc2)o1 | u | n | 7.94µM | n | n | n
O=C(CN1CC(=O)Nc2ccccc21)Nc1ccc(F)c(F)c1 | n | u | 32µM | n | x | n
CCc1ccc(C(=O)NC(=S)Nc2ccc(N3CCOCC3)cc2)cc1 | n | n | u | n | n | n
CC(C)NS(=O)(=O)c1ccc(CCC(=O)NCc2ccc3c(c2)OCO3)cc1 | n | n | n | n | n | n
Cc1ccc(N2CCN(C(=O)C3CCN(S(=O)(=O)c4ccc5c(c4)oc(=O)n5C)CC3)CC2C)cc1 (stereo not drawn) | n | x | n | x | x | x
CC(=O)c1cccc(NC(=O)c2ccc(-c3ccccc3[N+](=O)[O-])o2)c1 | n | 10µM | n | n | n | n
COc1ccc(N2C(=O)/C(=C/c3ccc(C)o3)C(=O)NC2=S)cc1 | u | u | 1.3µM | n | n | n
O=[N+]([O-])c1c(NCCCO)cc(Sc2nc3ccccc3s2)c2nonc12 | n | u | n | n | n | n
CCOC(=O)C1=C(CN2CCN(c3ccccc3F)CC2)NC(=O)NC1c1ccc(Cl)cc1 (stereo not drawn) | n | x | n | x | x | x
S=C(NCc1cccnc1)Nc1cccc2ccccc12 | n | n | 32µM | n | n | n
O=C(Nc1ccc(-n2cnnn2)cc1)c1cn2ccccc2n1 | n | n | n | n | n | n
Oc1c(Br)c(Br)c(Br)c(Br)c1Br | n | x | 3.5µM | u | x | x
SMILES | Tb PYK inh | Giardia FBPA inh | Sm TGR inh | RE007 growth inh | NS1 inh | LmPK inhibitor
CC(=O)NC(Nc1c(C)n(C)n(-c2ccccc2)c1=O)C(Cl)(Cl)Cl (stereo not drawn) | n | n | 40µM | n | x | n
O=C(Nc1ccc2c(c1)OCO2)[C@@H]1[C@@H]2C(=O)N(C3CCCCC3)C(=O)[C@@H]2C2c3ccccc3C=CN21 (stereo partly drawn) | x | u | n | x | n | n
O=C(NCc1ccco1)c1cc2c(s1)CSC2 | n | n | 17.8µM | n | n | n
N#CC1=C2SCN(Cc3ccccc3)CN2C(=O)CC1c1ccc2c(c1)OCO2 (stereo not drawn) | u | 0.89µM | 3.5µM | n | n | n
CN(CCCNC(=O)c1cc2c(=O)n(C)c3ccccc3c2s1)Cc1ccccc1 | n | x | n | x | x | x
CCc1ccc(-c2cc(C)no2)cc1S(=O)(=O)Nc1cc(OC)c(OC)c(OC)c1 | n[15.4 µM] | x | n | x | x | x
